# Screening results from PubChem BioAssay.
# Hits are enriched below; roughly 12% of the tested compounds scored in any of these assays.
# G9a block: qHTS Assay for Inhibitors of Histone Lysine Methyltransferase G9a | Histone-lysine N-methyltransferase EHMT2 (Homo sapiens), Q96KQ7 | G9a H3K9 monomethylation, AlphaScreen, 2 h | Potency, µM (series often up to 102 µM), for inactives: top-dose activity, negative = inhibition, usual class: inhibitors | hit rate 8.8% among 350,000 | AID 504332, 2011; further: potency means the concentration at half of the fitted maximal effect; on the % scale 0 is the no-effect control and ±100 the full control effect; nearly all actives have a fitted effect of over 75% in size
#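 Signal arises when biotinylated H3K9 peptide, once monomethylated, bridges streptavidin donor and antibody-captured acceptor beads. Enzyme at 20 nM was preincubated 15 min with test compounds; peptide 500 nM and SAM 20 uM then reacted for 2 h.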
# JMJD2A Tudor: qHTS Assay for Inhibitors of JMJD2A-Tudor Domain. Lysine-specific demethylase 4A (Homo sapiens), O75164. AlphaScreen JMJD2A-Tudor / H3K4me3 peptide binding. Potency, µM (top dose mostly 114 µM), inactives show at the top dose activity change, negative = inhibition, actives largely listed as inhibitors. hit rate 4.4% among 390,000; further: potency means the concentration at half of the fitted maximal effect; on the % scale 0 is the no-effect control and ±100 the full control effect; nearly all actives have a fitted effect of over 50% in size
# BAZ2B inh: qHTS Assay for Inhibitors of BAZ2B | Bromodomain adjacent to zinc finger domain protein 2B (Homo sapiens), Q9UIF8 | AlphaScreen BAZ2B-H3K14Ac peptide displacement | Potency, µM (series often up to 114 µM), inactives show top-dose activity change, negative = inhibition, most hits filed as inhibitors | hit rate 4.4% among 360,000 | AID 504333, 2011; further: potency means the concentration at half of the fitted maximal effect; on the % scale 0 is the no-effect control and ±100 the full control effect; nearly all actives have a fitted effect of over 60% in size
#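 Protein-peptide AlphaScreen: BAZ2B 50 nM, b-H3K14Ac 50 nM, 1x PBS pH 7.4 + 0.01% Tween-20. Preincubation 30 min RT; cpd 30 min RT (top 110 uM); beads 20 min RT, light-protected.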
# HP1b chromo inh: HTS for Inhibitors of HP1-beta Chromodomain Interactions with Methylated Histone Tails; hit rate 0.56% among 390,000; Potency, µM (highest dose often 114 µM), inactives show top-dose activity change, negative = inhibition, usual class: inhibitors; AlphaScreen HP1-beta / biotin-H3K9me3 peptide binding; further: potency means the concentration at half of the fitted maximal effect; nearly all actives have a fitted effect of over 70% in size
# Target sequence (P83916 whole entry, looked up): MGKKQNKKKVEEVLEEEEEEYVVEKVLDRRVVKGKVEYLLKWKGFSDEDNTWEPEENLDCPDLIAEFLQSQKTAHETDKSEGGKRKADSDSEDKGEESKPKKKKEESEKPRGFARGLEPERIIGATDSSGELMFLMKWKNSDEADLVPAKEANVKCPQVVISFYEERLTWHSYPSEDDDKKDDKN
#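 AlphaScreen: HP1-beta (50 nM) preformed 30 min with biotin-H3(1-18)K9me3 peptide (50 nM) in PBS pH 7.4, 0.01% Tween-20. Compound added for 30 min at RT, then streptavidin donor/nickel chelate acceptor beads (10 ug/mL) for 30 min.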
# PI5P4Ka inh: qHTS for Inhibitors of phosphatidylinositol 5-phosphate 4-kinase (PI5P4K). Phosphatidylinositol 5-phosphate 4-kinase type-2 alpha (Homo sapiens), P48426. hit rate 1.2% among 330,000. AID 652105, 2013. PI5P4Kalpha enzyme, ADP-Glo luminescence, 60 min; hits give low values. max response, %; active means max response of -50% or lower; inconclusive means between -30% and -50%; inactive means -30% or higher; further: value at the top dose of about 77 µM; on the % scale 0 is the no-effect control and ±100 the full control effect
# Target sequence (P48426 whole entry, looked up): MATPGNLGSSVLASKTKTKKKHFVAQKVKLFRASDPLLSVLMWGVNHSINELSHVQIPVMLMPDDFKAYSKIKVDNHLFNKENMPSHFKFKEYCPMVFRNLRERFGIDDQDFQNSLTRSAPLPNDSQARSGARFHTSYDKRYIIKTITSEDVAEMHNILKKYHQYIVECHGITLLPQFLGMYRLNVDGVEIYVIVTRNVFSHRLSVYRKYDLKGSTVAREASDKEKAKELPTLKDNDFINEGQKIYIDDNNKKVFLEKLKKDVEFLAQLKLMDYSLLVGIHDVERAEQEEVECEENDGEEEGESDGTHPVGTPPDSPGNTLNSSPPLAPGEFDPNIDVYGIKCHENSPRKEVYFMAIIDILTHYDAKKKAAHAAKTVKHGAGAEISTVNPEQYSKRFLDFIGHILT
#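 Single end-point luminescence (ADP-Glo) quantified ADP from PI5P4Kalpha turnover; ATP 5 microM final, 1 h at RT, 0.1% CHAPS and 0.28 mM EGTA in HEPES pH 7.4.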
# PLK1 PBD inh: qHTS for Inhibitors of PLK1-PDB (polo-like kinase 1 - polo-box domain): Primary Screen. AID 720504, 2013. Potency, µM, without a hit: max response, negative = inhibition, most hits filed as inhibitors. Plk1 PBD binding of FITC phosphopeptide, fluorescence polarization. hit rate 2.8% among 360,000; further: potency means the concentration at half of the fitted maximal effect; series mostly up to about 57 µM; on the % scale 0 is the no-effect control and ±100 the full control effect; nearly all actives have a fitted effect of over 65% in size
# * = called active by the depositor; ? = inconclusive; nt = not tested or not shown; [ ] = dose if it differs, or a comment. Unless noted, the call rests on the fitted dose curve; in most records, active means well fitted curve in the direction sought with a large enough effect; inconclusive means small, poorly fitted or top-dose-only effect, or another doubt; inactive means no such curve, though single readings can be large; an effect the other way counts as inactive or inconclusive.
SMILES,G9a block,JMJD2A Tudor,BAZ2B inh,HP1b chromo inh,PI5P4Ka inh,PLK1 PBD inh
Cc1ccc(C)c(Nc2nnc(-c3ccc(C)c(S(=O)(=O)N4CCN(C)CC4)c3)c3ccccc23)c1,13µM*,?,?,-2%,nt,nt
CNc1nc(N/N=C/c2ccc([N+](=O)[O-])cc2)nc(Nc2ccccc2)n1,11%[59 µM],?,?,?,-19,27µM*
COc1ccc(CCN(C)CCC(=O)Nc2ccc(C)cc2)cc1OC,-50%[59 µM],-28%,3%,17%,1,-9%
O=C(O)CCC(C(=O)O)N1C(=O)C2C3CCC(C3)C2C1=O (centres undefined),nt,nt,nt,nt,-8,-7%
CCCN1CNc2c(c(=O)[nH]c(=S)n2Cc2ccc(OC)c(OC)c2)C1,nt,-16%,nt,2%,nt,nt
COc1ccc(-c2nc(-c3ccc4c(c3)OCO4)[nH]c2-c2ccc(OC)cc2)cc1,-47%[59 µM],13µM*,18µM*,?,-6,-10%
CN(CCCCOc1ccc(F)cc1)Cc1ccccc1,nt,22µM*,79µM*,?,3,-1%
COc1cc2c(cc1NCc1ccccn1)oc1ccccc12,?,45µM*,45µM*,?,3,-5%
Cc1nc2scc(C)n2c(=O)c1S(=O)(=O)NCC1CCN(Cc2ccc(Cl)cc2)CC1,23%[59 µM],-24%,-14%,-4%,-3,19µM*
Cc1cn2c(=O)cc(COC(=O)COc3ccccc3C)nc2s1,0%[59 µM],-3%,1%,45%,nt,nt
O=C(COC(=O)c1cc([N+](=O)[O-])ccc1N1CCOCC1)Nc1ccc(Cl)cn1,-15%,?,-33%,-9%,0,-6%
CCCc1nc2sc3c(c2c(=O)n1NC(=O)CCC(=O)OC)CCCC3,-30%,-13%,-3%,-16%,-8,-16%
C[n+]1ccc(C(=O)Nc2ccccc2Cl)cc1,25µM*,?,?,-2%,-3,-27%
Cc1cc(/C=N/Nc2ccc([N+](=O)[O-])cn2)c(C)n1-c1ccccc1,?,-32%,?,7%,-17,0%
CN(Cc1ccc(Cl)cc1)C(c1cc2ccccc2o1)c1nnnn1C(C)(C)C (centres undefined),nt,nt,nt,nt,12,-2%
O=C(Nc1nc2c(s1)CN(Cc1ccccc1)CC2)c1c(F)cccc1F,8.9µM*,50µM*,nt,-8%,-27,21µM*
Cn1cc(C(=O)CCl)c2ccccc21,-8%[0.501 µM],-14%,4%,43%,0,24µM*
O=C(O)/C=C/C(=O)Nc1ccc(OC(F)(F)Cl)cc1,45µM*,0%,-39%,27%,1,-8%
COc1ccc(N2CCN(CCNS(=O)(=O)c3cccc4nsnc34)CC2)cc1,?,-18%[11.4 µM],-39%,-30%,4,27µM*
Cc1cn2c(=O)cc(COC(=O)c3ccccc3F)nc2s1,7%[59 µM],-6%,-3%,31%,nt,nt
COc1ccc2nc(N3C(=O)C(O)=C(C(=O)c4ccco4)C3c3ccc(C)o3)sc2c1 (centres undefined),25µM*,?,45µM*,-23%,-50*,19µM*
CC1=C(SCc2ccccc2)C(=O)c2ccccc2C1=O,nt,14µM*,nt,?,?,4.7µM*
Fc1ccc(N2CCN(c3nc4ccccc4c4nc(-c5cccnc5)nn34)CC2)cc1,7%[59 µM],-7%,6%,25%,nt,nt
O=C1CCCCCN1C(=O)c1ccccc1,nt,-17%,nt,13%,0,-11%
COc1ccc(CCN2C(=O)C(O)=C(C(=O)c3ccco3)C2c2cccs2)cc1OC (centres undefined),-49%[0.0925 µM],?,?,-4%,-1,-8%
SMILES,G9a block,JMJD2A Tudor,BAZ2B inh,HP1b chromo inh,PI5P4Ka inh,PLK1 PBD inh
CC(NS(=O)(=O)c1ccc2c(c1)c(=O)n(C)c(=O)n2C)C(=O)NC1CCCCC1 (centres undefined),nt,-17%,-14%,7%,-3,27µM*
O=C(Cn1c(=O)n2nc(-c3ccccc3)nc2c2ccccc21)Nc1ccccc1C(F)(F)F,?,-16%,-1%,27%,nt,nt
O=C(COC(=O)c1ccc2ccccc2c1O)NCC(F)(F)F,-13%,?,79µM*,-8%,-2,27µM*
COc1ccc(S(=O)(=O)N2CCOC2CNC(=O)C(=O)NCCCN2CCOCC2)cc1 (centres undefined),33%,-11%,1%,7%,3,-4%
CCN(CC)CCCOc1nc(C)nc2c1oc1ccccc12,35µM*,-19%,?,18%,8,-2%
Cc1onc(C(=O)Nc2ccccc2C(F)(F)F)c1[N+](=O)[O-],nt,-12%,-4%,36%,1,-10%
CCN(CC)c1ccc(/C=N/n2c(=S)[nH]nc(C)c2=O)cc1,-42%,-27%,-4%,7%,-9,-10%
CCOc1ccc(CCNCc2c(C(=O)O)n(Cc3ccc(C)cc3)c3cc(OC)ccc23)cc1,?,-24%,-34%,-18%,nt,nt
Cc1ccc(N2CCN(c3c(CN4CCCC4)c(=O)oc4ccccc34)CC2)c(C)c1,-24%[59 µM],?,-36%,-11%,nt,nt
C(=C1/CCCC2=C1Nc1ncnn1C2c1ccccc1)/c1ccccc1 (centres undefined),45µM*,nt,-38%[57.1 µM],nt,nt,nt
O=[N+]([O-])c1ccc(Cl)c(CN2CCC(O)CC2)c1,7.9µM*,10µM*,56µM*,45µM*,0,-10%
CCc1nc(N2CCN(Cc3ccc4c(c3)OCO4)CC2)c2oc3ccccc3c2n1,?,?,71µM*,?,0,-4%
COc1cc(OC)c(NC(=O)c2nn(C)c3c2COc2ccccc2-3)cc1Cl,2.2µM*,-9%,-9%,146%,nt,nt
N/C(=N\NS(=O)(=O)c1ccc(Cl)cc1)c1ccccn1,nt,-24%,nt,32%,-4,-11%
COc1cc(SC#N)ccc1N=Cc1c(C)[nH]n(-c2ccc(Cl)cc2)c1=O,-6%[12.7 µM],-19%[11.4 µM],10%,1%,-13,?
CC(=O)N1Cc2cc(C(=O)NCC(F)(F)F)nc(-c3cccc(-c4cccnc4)c3)c2[C@@H]1CCO,nt,nt,nt,nt,-1,-12%
Cc1cc(C)cc(N2CCn3c2nc2c3c(=O)n(CCc3ccccc3)c(=O)n2C)c1,-20%[59 µM],-26%,-15%,22%,nt,nt
